Screens deposited in PubChem by National Center for Advancing Translational Sciences (NCATS).
This excerpt belongs to a sample that is enriched for hits.
KDM4E inh: qHTS Assay for Inhibitors of Human Jumonji Domain Containing 2E (JMJD2E) | Potency, µM (highest dose often 57.1 µM), for inactives: at the top dose activity change, negative = inhibition, usual class: inhibitors | 230,000 tested, 1.6% active | AID 2147, 2009 | JMJD2E catalytic domain, FDH-coupled NADH fluorescence (FDH is formaldehyde dehydrogenase);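 also: 0% = wells with enzyme and -100% = buffer wells without enzyme; nearly all actives have a fitted effect of over 50% in size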
APE1 inh-1: qHTS Assay for Inhibitors of the Human Apurinic/apyrimidinic Endonuclease 1 (APE1); recombinant APE1, TAMRA/BHQ-2 abasic DNA cleavage fluorescence; Potency, µM (top dose mostly 65.8 µM), inactives show at the highest dose activity change, negative = inhibition, usual class: inhibitors; 350,000 tested, 0.35% active;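 also: plate controls were vehicle for no effect and reference inhibitor for full effect; nearly all actives have a fitted effect of over 55% in size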
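APE1 at 0.75 nM preincubated 15 min at room temperature with compound. Reaction then started with 50 nM double-stranded THF-abasic substrate labelled with TAMRA/BHQ-2, and 525/598 nm fluorescence read kinetically. Activity taken as third-minus-first read difference, normalized to DMSO and NSC13755 controls.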
BLM inh-1: qHTS Assay for Inhibitors of Bloom's syndrome helicase (BLM); RecQ-like DNA helicase BLM (Homo sapiens), P54132; recombinant BLM DNA unwinding, fluorescence dequenching; Potency, µM (series often up to 56.1 µM), without a hit: at the highest dose activity change, negative = inhibition, usual class: inhibitors; 350,000 tested, 0.2% active;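 also: plate controls were vehicle for no effect and no enzyme for full effect; nearly all actives have a fitted effect of over 35% in size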
Target sequence (P54132 whole entry, looked up): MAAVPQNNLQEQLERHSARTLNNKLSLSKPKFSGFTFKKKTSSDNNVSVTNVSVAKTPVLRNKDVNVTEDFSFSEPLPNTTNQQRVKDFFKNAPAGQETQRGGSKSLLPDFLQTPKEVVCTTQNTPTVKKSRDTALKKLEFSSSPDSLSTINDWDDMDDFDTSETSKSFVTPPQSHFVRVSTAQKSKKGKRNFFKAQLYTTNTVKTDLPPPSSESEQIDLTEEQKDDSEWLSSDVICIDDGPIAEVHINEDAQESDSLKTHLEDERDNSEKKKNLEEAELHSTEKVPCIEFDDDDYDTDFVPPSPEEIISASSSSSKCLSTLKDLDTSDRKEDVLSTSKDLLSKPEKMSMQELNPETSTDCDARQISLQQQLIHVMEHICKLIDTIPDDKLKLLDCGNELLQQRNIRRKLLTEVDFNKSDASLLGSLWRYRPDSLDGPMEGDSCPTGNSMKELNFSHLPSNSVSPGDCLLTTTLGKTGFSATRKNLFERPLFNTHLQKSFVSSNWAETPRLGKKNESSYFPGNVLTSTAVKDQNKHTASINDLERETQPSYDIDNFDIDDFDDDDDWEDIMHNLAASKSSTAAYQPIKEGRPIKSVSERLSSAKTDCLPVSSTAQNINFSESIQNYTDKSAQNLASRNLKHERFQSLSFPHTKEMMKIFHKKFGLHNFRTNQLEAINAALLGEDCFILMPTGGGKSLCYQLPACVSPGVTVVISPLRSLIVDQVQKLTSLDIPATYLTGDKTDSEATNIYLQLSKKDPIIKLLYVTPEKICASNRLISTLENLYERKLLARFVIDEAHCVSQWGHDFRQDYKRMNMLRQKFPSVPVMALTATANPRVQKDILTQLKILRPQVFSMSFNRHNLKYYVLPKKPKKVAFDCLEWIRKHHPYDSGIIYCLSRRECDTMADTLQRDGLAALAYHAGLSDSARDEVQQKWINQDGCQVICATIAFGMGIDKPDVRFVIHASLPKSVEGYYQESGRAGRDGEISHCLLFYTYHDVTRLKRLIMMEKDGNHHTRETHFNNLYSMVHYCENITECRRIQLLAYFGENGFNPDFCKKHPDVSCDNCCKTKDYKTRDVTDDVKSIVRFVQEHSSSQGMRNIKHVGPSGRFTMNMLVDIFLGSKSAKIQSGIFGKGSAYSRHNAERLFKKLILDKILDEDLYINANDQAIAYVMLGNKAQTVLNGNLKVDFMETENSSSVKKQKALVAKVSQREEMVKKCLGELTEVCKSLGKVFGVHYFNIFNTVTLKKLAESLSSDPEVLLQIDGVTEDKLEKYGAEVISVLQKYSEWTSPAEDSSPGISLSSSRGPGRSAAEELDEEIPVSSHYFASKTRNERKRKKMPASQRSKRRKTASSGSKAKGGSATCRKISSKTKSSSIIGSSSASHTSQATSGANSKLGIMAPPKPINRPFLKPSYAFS
L3MBTL1 inh-1: qHTS Assay for the Inhibitors of L3MBTL1; 230,000 tested, 0.66% active; AID 485360, 2010; Potency, µM (titrated, usually from 57.1 µM), inactives show at the highest dose activity, negative = inhibition, most hits filed as inhibitors; Lethal(3)malignant brain tumor-like protein 1 (Homo sapiens), Q9Y468; AlphaScreen L3MBTL1–H3K9me1 peptide binding; also: % is scaled to controls: 0 for no effect and ±100 for the full control effect; nearly all actives have a fitted effect of over 60% in size
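AlphaScreen proximity signal between nickel-chelate acceptor and streptavidin donor beads (final 10 ug/mL) reports binding of 50 nM L3MBTL1 to 75 nM biotin-H3 K9me1 peptide; complex incubated with compounds 30 min at room temperature; cefsulodin titration as control.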
RECQ1 inh: qHTS Assay for Inhibitors of RecQ-Like Dna Helicase 1 (RECQ1); Potency, µM (highest dose often 57.3 µM), for inactives: top-dose activity, negative = inhibition, actives largely listed as inhibitors; RECQ1 DNA unwinding, red fluorescence kinetic read; 240,000 tested, 0.54% active;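 also: plate controls were vehicle for no effect and no enzyme for full effect; nearly all actives have a fitted effect of over 30% in size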
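50 nM RECQ1T1 preincubated 15 min with compound in Tris pH 8.0 buffer with MgCl2, DTT, Tween-20 and 2.5 ug/ml poly(dI-dC); started with 200 nM TAMRA/BHQ-2 forked duplex and 2 mM ATP. Unwinding read as fluorescence (525/598 nm), two reads 2 h apart.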
TDP1 block: qHTS Assay for Inhibitors of Tyrosyl-DNA Phosphodiesterase (TDP1); 350,000 tested, 0.28% active; recombinant TDP1, AlphaScreen DNA substrate cleavage; AID 485290, 2010; Potency, µM (titrated, usually from 130 µM), inactives show at the highest dose activity change, negative = inhibition, hits mostly inhibitors; also: % is scaled to controls: 0 for no effect and ±100 for the full control effect; nearly all actives have a fitted effect of over 40% in size
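AlphaScreen read-out: signal falls as enzyme removes the 3' tyrosine-FITC from a 5'-biotinylated DNA oligo (15 nM, 5 min, RT). Enzyme was E. coli-made recombinant Tdp1 at 1 nM, exposed to compound for 15 min beforehand; beads 10 ug/ml, 10 min.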
APE1 dye cs: Counterscreen for APE1 Inhibitors: Fluorescent Dye Displacement Assay | shares compounds with APE1 inh-1 | DNA fluorescent dye displacement counterscreen, fluorescence | Potency, µM (doses to about 28.5 µM), for inactives: at the highest dose activity change, negative = inhibition, most hits filed as inhibitors | 480 tested, 7% active;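 also: loss of thiazole orange fluorescence as the dye is displaced from duplex DNA; 0% = ThO with dsDNA and no compound and -100% = ThO without dsDNA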
EndoIV counter: Counterscreen for APE1 Inhibitors: qHTS Assay for Inhibitors of Endonuclease IV; AID 2565, 2010; Potency, µM (series often up to 27.1 µM), without a hit: at the highest dose activity change, negative = inhibition, usual class: inhibitors; shares compounds with APE1 inh-1; 560 tested, 4% active; E. coli Endo IV, fluorogenic AP-site DNA cleavage;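 also: plate controls were uninhibited enzyme wells for no effect and no enzyme buffer wells for full effect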
APE1 inh-2: Confirmation qHTS Assay for Inhibitors of the Human Apurinic/apyrimidinic Endonuclease 1 (APE1). purified APE1, fluorogenic abasic-site DNA cleavage. Potency, µM (doses to about 57.1 µM), inactives show top-dose activity change, negative = inhibition, actives largely listed as inhibitors. shares compounds with APE1 inh-1. 750 tested, 44% active. AID 2572, 2010; also: % is scaled to controls: 0 for no effect and ±100 for the full control effect; nearly all actives have a fitted effect of over 30% in size
APE1 FP inh: qHTS FP-Based Assay for Inhibitors of the Human Apurinic/apyrimidinic Endonuclease 1 (APE1); shares compounds with APE1 inh-1; APE1 binding to TAMRA-labelled double-stranded DNA, fluorescence polarization displacement; Potency, µM (series often up to 28.5 µM), without a hit: at the highest dose activity, negative = inhibition, usual class: inhibitors; 480 tested, 7% active; AID 2573, 2010; also: % is scaled to controls: 0 for no effect and ±100 for the full control effect
BLM inh-2: qHTS Confirmation Assay for Inhibitors of Bloom's syndrome helicase (BLM). shares compounds with BLM inh-1. BLM DNA unwinding, fluorescence quenching, biochemical. Potency, µM, inactives show max response, negative = inhibition, most hits filed as inhibitors. 220 tested, 40% active. AID 2585, 2010;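 also: strand separation dequenches TAMRA so unwinding raises red fluorescence; series mostly up to about 69 µM; % is scaled to controls: 0 for no effect and ±100 for the full control effect; nearly all actives have a fitted effect of over 45% in size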
L3MBTL1 inh-2: qHTS Assay for the Inhibitors of L3MBTL1: Hit Validation | shares compounds with L3MBTL1 inh-1 | L3MBTL1 methyl-lysine binding inhibition, biochemical qHTS | Potency, µM, actives largely listed as inhibitors | 500 tested, 91% active | AID 540279, 2011; also: nearly all actives have a fitted effect of over 70% in size
AlphaScreen ctr2: qHTS Assay for the Inhibitors of L3MBTL1: Hit Validationin AlphaScreen Counterscreen; shares compounds with L3MBTL1 inh-1; AlphaScreen counterscreen, signal inhibition; Potency, µM (top dose mostly 57.1 µM), for the others: at the highest dose activity change, negative = inhibition, usual class: inhibitors; 500 tested, under 10 active; AID 602224, 2012; also: 0% is about no effect
The depositor's hits bear a star; i = inactive; ? = inconclusive; · = not tested or not shown; [ ] = remark or other dose. Unless noted, calls follow the shape of the dose curve; as a rule, active = well fitted curve in the direction sought with a large enough effect; inconclusive = small, poorly fitted or top-dose-only effect, or another doubt; inactive = no such curve, though single readings can be large; an effect the other way counts as inactive or inconclusive. Potency is read from the fitted curve at half-maximal effect.

SMILES	KDM4E inh	APE1 inh-1	BLM inh-1	L3MBTL1 inh-1	RECQ1 inh	TDP1 block	BLM inh-2	others
COc1ccc2nc3cccc(OC)c3nc2c1	-24%	?	3.5µM*	·	1%	2%	10%
Cc1c(C(=O)OCC2CCCO2)[nH]c2c1C(=O)CC(c1ccco1)C2 (stereo not given)	?	7.1µM*	14µM*	14µM*	25µM*	?	18µM*	APE1 dye cs=-4%;EndoIV counter=?;APE1 inh-2=4.5µM*;APE1 FP inh=?;L3MBTL1 inh-2=6*;AlphaScreen ctr2=-2%
COC(=O)c1ccc(N2NC(=O)/C(=C/c3ccc(-c4ccc(Cl)c(C(=O)O)c4)o3)C2=O)cc1	-26%	25µM*	-10%	6.3µM*	?	·	·	APE1 dye cs=6.3µM*;EndoIV counter=-7%;APE1 inh-2=?;APE1 FP inh=0%;L3MBTL1 inh-2=1.7*;AlphaScreen ctr2=-17%
O=C(Cn1c(=O)n(Cc2ccco2)c(=O)c2c3c(sc21)CCCCC3)c1ccccc1	0%	?	-22%	35µM*	-28%	-14%	·	APE1 dye cs=?;EndoIV counter=-6%;APE1 inh-2=-23%[24.4 µM];APE1 FP inh=5%;L3MBTL1 inh-2=3.8*;AlphaScreen ctr2=-24%
Cc1ccc(NS(=O)(=O)c2cccc3nsnc23)cc1	2%	10%	-3%	-16%	0%	0%	·
Cn1c2cc(S(C)=O)sc2c2cnn(Cc3cccc(O)c3)c(=O)c21 (stereo not given)	·	·	·	·	·	1%	·
CCC(=O)N(C)/C=C1\Sc2ccccc2C1=O	?	-1%	0%	-2%	-4%	0%	·
COc1ccccc1N=Nc1[nH]c2ccc(C)cc2c1O	4%	1%	5%	-10%	-1%	6%	·
NC(=O)CC1Nc2cccc3cccc(c23)NC1=O (stereo not given)	-2%	5%	2.8µM*	-91%	-4%	1%	-9%
Cc1ccc(NC(=O)CSc2nc(N)cc(=O)[nH]2)cc1Cl	9%	35µM*	-4%	-12%	-28%	0%	·	APE1 dye cs=?;EndoIV counter=0%;APE1 inh-2=-5%[24.4 µM];APE1 FP inh=-4%
CCOc1ccccc1-n1nnnc1SCC(=O)NC(=O)NCc1ccco1	-9%	28µM*	-21%	25µM*	-29%	1%	·	APE1 dye cs=?;EndoIV counter=-5%;APE1 inh-2=?;APE1 FP inh=?;L3MBTL1 inh-2=21*;AlphaScreen ctr2=0%
O=C(Nc1ccc2nc(-c3ccco3)c(-c3ccco3)nc2c1)N1CCN(c2ccccn2)CC1	5%	8%	4.5µM*	3.2µM*	-1%	0%	?	L3MBTL1 inh-2=3*;AlphaScreen ctr2=-1%
O=C(C1=NN[C@@H]2C(=O)N(c3cccc(F)c3)C(=O)[C@H]12)C(c1ccccc1)c1ccccc1	-5%	14%	-2%	-3%	-6%	3%	·
CC(C)(O)CCCC(C)(O)c1ccc(C(=O)O)cc1O (stereo not given)	-21%	?	0%	·	i	·	·	APE1 dye cs=-1%;EndoIV counter=10%;APE1 inh-2=11µM*;APE1 FP inh=-2%
CCCCC#Cc1ccccc1CC(=O)Nc1ccccc1	?	3%	-3%	10%	-4%	50µM*	·	APE1 inh-2=?
O=C(CSc1nnc(COc2ccccc2Cl)o1)NC(=O)NCc1ccco1	-1%	11µM*	-30%	14µM*	-17%	-3%	·	APE1 dye cs=?;EndoIV counter=-4%;APE1 inh-2=14µM*;APE1 FP inh=0%;L3MBTL1 inh-2=12*;AlphaScreen ctr2=-8%
O=S(=O)(c1ccccc1)N1N=C(c2cccs2)CC1c1ccc(F)cc1 (stereo not given)	-6%	-8%	-11%	34%	-8%	4%	·
O=S(=O)(c1ccc(Cl)cc1)N1CCN(c2nc(Nc3cc(Cl)ccc3O)nc3ccccc23)CC1	·	·	·	·	·	2%[96 µM]	·
Cc1cc(-c2ccco2)c(C#N)c2nc3ccccc3n12	?	-2%	2.5µM*	-25%	i	-4%	?
COC(=O)CCCC1=CC2=C(c3ccccc3)C(=O)C(C)(OC(=O)C3CCCC3)C(=O)C2=CN1Cc1ccccc1 (stereo not given)	-15%[11.4 µM]	2%[12.4 µM]	-12%[12.4 µM]	·	7%[11.5 µM]	6%[12.3 µM]	·
CCCCCCOc1ccc(C(=N)N(CCCC)CCCC)c2ccccc12	·	·	3%	·	·	·	·
COc1cc(CC2COC(c3ccc(O)c(OC)c3)C2COC(C)=O)ccc1O (stereo not given)	-27%	4µM*	25µM*	·	25µM*	·	·	APE1 dye cs=1%;EndoIV counter=3%;APE1 inh-2=10µM*;APE1 FP inh=-9%
Cc1ccc(N2CCN(C(=O)c3cn(C)c4ccc(S(=O)(=O)N(C)C5CCCCC5)cc4c3=O)CC2C)cc1 (stereo not given)	·	·	2%	·	·	2%	·
